In PubChem BioAssay (NCI):
About 79,000 compounds went through this panel and 15% of them were active in at least one assay; those are over-represented in the sample as a whole. No stated cut-off is given here; in the data, active means growth inhibition above about 70%; inactive means the rest.

How the values were obtained:
[1] = NCI Yeast Anticancer Drug Screen. Data for the rad50 strain (AID 155);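 further: 0% = growth of vehicle-only cultures of the same strain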; conditions: S. cerevisiae rad50 strain growth inhibition; at 50.0 µM; stronger effect = higher value
How it was run: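 Yeast carrying a defined DNA repair defect were exposed to test compounds, and growth was compared with vehicle-treated controls to give percent inhibition.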

[2] = NCI Yeast Anticancer Drug Screen. Data for the mec2-1 strain (AID 157); conditions: S. cerevisiae mec2-1 strain, at 50.0 µM, stronger effect = higher value
How it was run: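 Yeast mec2-1 mutant treated with compound. Readout: growth inhibition vs vehicle controls.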

[3] = NCI Yeast Anticancer Drug Screen. Data for the sgs1 mgt1 strain (AID 161);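 further: 0% = growth of cultures given vehicle only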; conditions: S. cerevisiae sgs1 mgt1 strain, at 50.0 µM, stronger effect = higher value
How it was run: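 Genetically altered yeast, compound exposure, growth inhibition relative to vehicle.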

[4] = NCI Yeast Anticancer Drug Screen. Data for the cln2 rad14 strain (AID 165);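 further: 0% = growth equal to vehicle treated cultures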; conditions: S. cerevisiae cln2 rad14 strain, at 50.0 µM, stronger effect = higher value
How it was run: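 cln2 rad14 yeast strain; compound exposure; growth inhibition read vs vehicle controls.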

[5] = NCI Yeast Anticancer Drug Screen. Data for the bub3 strain (AID 167); conditions: S. cerevisiae bub3 mutant strain, at 50.0 µM, stronger effect = higher value
How it was run: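 Compounds were applied to a genetically altered yeast strain carrying a cell-cycle control defect. Growth inhibition was scored against vehicle-treated controls.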

[6] = NCI Yeast Anticancer Drug Screen. Data for the mlh1 rad18 strain (AID 175); conditions: S. cerevisiae mlh1 rad18 strain growth inhibition; at 50.0 µM; stronger effect = higher value
How it was run: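 Yeast w/ defined DNA-repair lesions; compound exposure; growth vs vehicle controls → % inhibition.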

Measured: growth inhibition

CC(C)N1COC2Cc3ccccc3CC21 (stereo not given)
inactive: [1] -7.15% | [2] 1.65% | [3] -29% | [4] 10.1% | [5] -20.2% | [6] -16.9%

CCCCCCCCCCCCCCCCCCC[As](=O)(O)CCCCCCCCCCCCCCCCCCC
inactive: [1] 46.2% | [2] 19.2% | [3] 23.4% | [4] -2.2% | [5] 13.4% | [6] 30.4%

O=C(O)C1C(C(=O)O)C2(Cl)C(Cl)=C(Cl)C1(Cl)C2(Cl)Cl.[Cd] (stereo not given)
inactive: [1] 61.4% | [2] 13.9% | [3] -0.2% | [4] -14.7% | [5] -6.75% | [6] 19.4%

C=C(C)C1C2CC3(C)C4(CO4)C4OC4C3(O)C1C(=O)O2 (stereo not given)
inactive: [1] 13.3% | [2] -16.4% | [3] 14.8% | [4] 4.2% | [5] 5.35% | [6] -47.2%

CC1CN=C(Nc2ccc(F)c(Cl)c2)S1 (stereo not given)
inactive: [1] -14.4% | [2] -16.1% | [3] -44.9% | [4] 8.65% | [5] -0.25% | [6] -22.9%

Cc1ccc(S(=O)(=O)NNP(Br)(c2ccccc2)(c2ccccc2)c2ccccc2)cc1
inactive: [1] 26.3% | [2] -1.1% | [3] 5.7% | [4] -0.75% | [5] 5.35% | [6] 12.4%

CCC(C)C1(CCc2ccccc2)C(=O)NC(=O)NC1=O (stereo not given)
inactive: [1] -2.8% | [2] -14.7% | [3] 3.55% | [4] -31.3% | [5] 10.4% | [6] -0.65%

COc1ccc2c(c1O)CNCC2c1ccc(O)cc1O (stereo not given)
inactive: [1] 0.6% | [2] -12% | [3] -7.25% | [4] -11.9% | [5] -24.8% | [6] -2%

CCCCCCCCCCCCCCCCCC(=O)NC(CC(=O)OCCCCCC)c1ccc(N(CCCl)CCCl)cc1 (stereo not given)
inactive: [1] -2.6% | [2] 10.8% | [3] 12.8% | [4] -6.5% | [5] -3.9% | [6] 22.6%

CC(C)[C@H](C)/C=C/[C@@H](C)C1CC[C@H]2[C@@]34C=C[C@]5(C[C@@H](O)CC[C@]5(C)[C@H]3CC[C@]12C)OO4 (stereo not given in full)
inactive: [1] 11.8% | [2] 19% | [3] -13.2% | [4] 2.15% | [5] -20.4% | [6] -31.6%

CCOP(=O)(OCC)/C(C#N)=C/c1cc(O)ccc1O
inactive: [1] -34.2% | [2] -35.1% | [3] -51.9% | [4] -10.2% | [5] -47.9% | [6] -45.8%

COc1ccc(CCN(C)Cc2cccc(OC)c2OC)cc1OC
inactive: [1] -17.1% | [2] -5.85% | [3] -3.85% | [4] -0.95% | [5] -16.1% | [6] -2.1%

CCOC(=O)C(Br)C(C)C (stereo not given)
inactive: [1] 24.1% | [2] 12% | [3] 16.1% | [4] 24.6% | [5] 7.6% | [6] 10.5%

CSCCC(N)P(C)(=O)O (stereo not given)
inactive: [1] -16.4% | [2] -37.5% | [3] -15.7% | [4] 1.5% | [5] -46.1% | [6] -17.5%

C1CCC(NC2CCCC2)C1
inactive: [1] 13.4% | [2] -0.5% | [3] 10.1% | [4] 11.7% | [5] -8.4% | [6] 5.45%

COP(=O)(NC(=O)OC(C)C)OC
inactive: [1] -37.1% | [2] -21.2% | [3] -9.8% | [4] 5.2% | [5] -15.4% | [6] -7.95%

NC(=O)Cc1nn[nH]n1
inactive: [1] -16.4% | [2] -13.8% | [3] -27.1% | [4] 5.95% | [5] -7.35% | [6] -21.9%

Cc1cccc(C=NCCOCCOCCN=Cc2cccc(C)c2O)c1O.[Ni]
inactive: [1] -8.3% | [2] 2.65% | [3] -13.6% | [4] 1.25% | [5] -19.6% | [6] -14.2%

CCOP(=O)(OCC)/C(C#N)=C/c1ccoc1
inactive: [1] -36% | [2] -5.8% | [3] -58.2% | [4] -15.2% | [5] -29.9% | [6] -51%

NC(CSC(c1ccccc1)c1ccccc1)C(=O)O (stereo not given)
inactive: [1] 6.3% | [2] 0% | [3] 3.35% | [4] 5% | [5] 13.4% | [6] 3.5%
